Data on 59 compounds can be found in PubChem BioAssay AID1851 (National Center for Advancing Translational Sciences (NCATS), 2009).

The campaign covered roughly 16,000 compounds. About 5,100 (32%) were called active. Roughly 25% stayed inconclusive and do not appear here. The call rests on the fitted dose curve; in most records, active means well fitted curve in the direction sought with a large enough effect; inconclusive means small, poorly fitted or top-dose-only effect, or effect the other way; inactive means no such curve, though single readings can be large or run the other way. The list shows a part of the results.
On the % scale 0 is the no-effect control and ±100 the full control effect.

In the assay the target is Cytochrome P450 3A4 (Homo sapiens) (UniProt P08684). Kind of assay: Cytochrome panel assay with activity outcomes. The settings on record: recombinant CYP, pro-luciferin dealkylation, luminescence, p450-cyp3a4; series mostly up to 57.1 µM; activity, negative = inhibition: at the top concentration.
Cytochrome P450 3A4 (Homo sapiens), sequence (P08684 whole entry, looked up): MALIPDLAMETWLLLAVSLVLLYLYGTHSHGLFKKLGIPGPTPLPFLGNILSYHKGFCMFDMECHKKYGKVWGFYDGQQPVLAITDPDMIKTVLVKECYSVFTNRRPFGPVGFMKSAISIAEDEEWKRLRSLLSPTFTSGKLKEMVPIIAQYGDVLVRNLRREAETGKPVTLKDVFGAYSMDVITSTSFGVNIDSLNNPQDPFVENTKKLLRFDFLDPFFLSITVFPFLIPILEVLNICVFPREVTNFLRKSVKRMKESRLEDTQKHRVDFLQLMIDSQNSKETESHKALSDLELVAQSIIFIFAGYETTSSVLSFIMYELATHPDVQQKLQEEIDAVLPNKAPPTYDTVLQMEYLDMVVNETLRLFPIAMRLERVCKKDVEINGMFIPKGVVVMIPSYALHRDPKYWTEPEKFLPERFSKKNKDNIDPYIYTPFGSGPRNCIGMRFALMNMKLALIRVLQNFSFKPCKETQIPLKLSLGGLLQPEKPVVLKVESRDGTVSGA
As to `OC(Cn1c2ccccc2c2ccccc21)C[n+]1ccccc1` (centres undefined), the activity, negative = inhibition was -1.96% [at 2.29 µM] (inactive).

As for `CC(C)C[C@H](NP(=O)(O)O[C@@H]1O[C@@H](C)[C@@H](O)[C@@H](O)[C@H]1O)C(=O)N[C@@H](Cc1c[nH]c2ccccc12)C(=O)O`, the “activity, negative = inhibition” value was -8.92% (inactive).

For the compound `O=c1oc(Cl)c(Cl)c2ccccc12`, the “activity, negative = inhibition” value is 6.83% (inactive). Same read-out and setting: in the case of `O=C(O)CCCC[C@H]1SC[C@H]2NC(=O)N[C@@H]21` it was 0.249% [at 25.6 µM] (inactive); in that of `Cc1ccc(S(=O)(=O)O[C@H]2CN3CCC2CC3)cc1`, -7.01% [at 11.4 µM] (inactive). In the case of `CC(O)(CS(=O)(=O)c1cccc(C(F)(F)F)c1)C(=O)Nc1cccc(C(F)(F)F)c1` (centres undefined), the concentration at half-maximal activity (AC50) was 1.41 µM (active). Consider `CC[C@H]1CN2CCc3cc(OC)c(OC)cc3[C@H]2C[C@@H]1C[C@H]1NCCc2c1[nH]c1ccc(O)cc21`, for which the activity, negative = inhibition is -8.94% [at 11.4 µM] (inactive).

Consider `CC[C@@H](CO)Nc1nc(NCc2ccccc2)c2ncn(C(C)C)c2n1`, for which the AC50 was 12.6 µM (active). On the same count and under the same terms, the value for `CCOC(C(=O)OCCCN(CC)CC)(c1ccccc1)c1ccccc1` was 0.708 µM (active). `ClCCNc1nc2ccc(Cl)cc2[nH]1`: the “activity, negative = inhibition” value is 13.4% (inactive). `C[C@@]12CC(=O)[C@H]3[C@@H](CCC4=CC(=O)CC[C@]43C)[C@H]1CCC2=O`: the activity, negative = inhibition was -41.1% [at 25.6 µM] (inactive). Same read-out and setting: in the case of `O=C(CNS(=O)(=O)c1cccs1)N1CCC2(CC1)OCCO2` it was -9.14% (inactive); in that of `CCCCCCN=Cc1c(O)n(C)c(=O)n(C)c1=O`, 16.4% [at 2.29 µM] (inactive); in that of `CCN=C=NCCCN(C)C`, 0.783% [at 11.4 µM] (inactive). `CC(O)(CS(=O)(=O)c1ccccc1)C(=O)Nc1cccc(C(F)(F)F)c1` (centres undefined): the AC50 is 4.47 µM (active).

Regarding `C[C@]12CC[C@H]3c4ccc(O)cc4CC[C@@H]3[C@H]1CC[C@@H]2OP(=O)(O)O`, the activity, negative = inhibition was 0.528% [at 11.4 µM] (inactive). `CCCOc1ccc2[nH]cc(C3=CCNCC3)c2n1`: the AC50 is 2.51 µM (active). Same read-out and setting: the value for `CC[C@H](C(=O)[C@H](C)[C@H](O)[C@H](C)CCc1ccc(C)c(O)c1C(=O)O)[C@H]1O[C@](CC)([C@@H]2CC[C@@](O)(CC)[C@H](C)O2)C[C@H]1C` was 7.94 µM (active). For the compound `c1ccc2c(c1)-c1ccccc1C2N1CC2CCC(CC2)C1`, the activity, negative = inhibition was -5.36% [at 11.4 µM] (inactive). With `CCOC(=O)[C@@H]1[C@@H]2c3ccccc3-c3ccccc3[C@H]2C[C@H]1O`, the activity, negative = inhibition is -1.52% [at 11.4 µM] (inactive). On the same count and under the same terms, the value for `O=C(Nc1ccc(C(F)(F)F)cc1)c1cccn(Cc2ccc3c(c2)OC(F)(F)O3)c1=O` was -21.3% (inactive); that for `NNC(N)=O` was -9.12% (inactive). Consider `CS(=N)(=O)CC[C@H](N)P(=O)(O)O` (some centres undefined), for which the activity, negative = inhibition is 1.43% [at 11.4 µM] (inactive). The same measure, in the same setting: in the case of `c1ccc(CN2CCCC3(CCNCC3)C2)cc1` it was -19.6% (inactive); in that of `Nc1nc(N)c2nc(CNc3ccc(C(=O)N[C@H](CCC(=O)O)C(=O)O)cc3)cnc2n1`, 4.59% (inactive). Still for that read-out and setting: the value for `C[C@H]1[C@H](NC(=O)/C(=N/OC(C)(C)C(=O)O)c2csc(N)n2)C(=O)N1S(=O)(=O)O` (stereo in doubt) was 1.53% [at 25.6 µM] (inactive). Take `O=C(C1CC(=O)N(C2CCCC2)C1)N1CCC2(CC1)OCCO2` (centres undefined): the “activity, negative = inhibition” value was -7.38% (inactive). The same measure, in the same setting: in the case of `CCc1ccccc1NC(=O)NC1CC2CCC(C1)N2Cc1cccs1` (centres undefined) it was -21.2% (inactive). On to `CCCc1cc2c(n1CCO)C(C)C1CN(C(=O)c3ccccc3)C(C)(C(=O)OC)C21` (centres undefined), for which the AC50 was 10 µM (active). Regarding `C=C[C@]12CN(C)[C@H]3C1[C@@]1(C(=O)Nc4ccccc41)[C@H]1C[C@H]2[C@H]3CO1`, the activity, negative = inhibition is -22.4% [at 25.6 µM] (inactive). Turning to `CC(C)c1c(CN(C)[C@@H](C)Cc2ccccc2)n(C)n(-c2ccccc2)c1=O`, the AC50 is 3.98 µM (active).

As for `Cc1ccc(NC(=[OH+])c2cc3ccccc3cc2O)c(C)c1.Cc1ccc(NC(=[OH+])c2cc3ccccc3cc2O)c(C)c1.[Ni]`, the activity, negative = inhibition was -23% [at 11.4 µM] (inactive). On the same count and under the same terms, the value for `COC(=O)Nc1nc2ccc(C(=O)c3cccs3)cc2[nH]1` was -9.88% [at 25.6 µM] (inactive). Take `C#C[C@@]1(O)CC[C@@H]2[C@@H]3CCC4=CC(=O)CC[C@@]4(C)[C@H]3CC[C@]21C`: the activity, negative = inhibition is -13.5% [at 25.6 µM] (inactive). Consider `COc1cc(CCN)c(OC)c(OC)c1`, for which the “activity, negative = inhibition” value is -5.19% [at 11.4 µM] (inactive). Same read-out and setting: the value for `CN1C(=O)COc2c(C(=O)N[C@@H]3CN4CCC3CC4)cc(Cl)cc21` was -5.69% (inactive); that for `COC(=O)[C@@H]1c2cc3c(c(O)c2[C@@H](O)C[C@]1(C)O)C(=O)c1c(O)cc2c(c1C3=O)O[C@H]1O[C@@]2(C)[C@@H](O)[C@H](N(C)C)[C@H]1O` was -12% [at 11.4 µM] (inactive). As to `CC(C)CN1CC2(CCN(C(=O)c3ccncc3)CC2)C1`, the “activity, negative = inhibition” value is -28.2% (inactive). On the same count and under the same terms, in the case of `C=C(C)c1ccccc1` (tested in a mixture with another compound) it was -22.2% [at 11.4 µM] (inactive).

Take `COc1ccc(CNC(=O)/C=C\c2ccc3[nH]cc(CCN(C)C)c3c2)cc1`: the AC50 is 15.8 µM (active). Regarding `CN1C2CCC1CC(OC(=O)c1ccc(Cl)cc1)C2` (centres undefined), the “activity, negative = inhibition” value is 0.0365% (inactive). Still for that read-out and setting: in the case of `c1csc(CN2CC[C@@]3(CCCNC3)C2)n1` it was -13.6% (inactive). `C=C(CC1(CNP(=O)(c2ccccc2)c2ccccc2)CC1)c1ccccc1`: the AC50 was 3.98 µM (active). For `CC(=O)O/C(=C1/C[C@H]2[C@@H]3CC=C4C[C@@H](OC(C)=O)CC[C@]4(C)[C@@H]3CC[C@]2(C)C1=O)C(F)(F)F`, the “activity, negative = inhibition” value is 4.88% [at 11.4 µM] (inactive). Same read-out and setting: in the case of `COC(=O)c1c(C)ccc2c(O)c3c(cc12)C(=O)c1c2c(cc(O)c1C3=O)[C@@]1(C)O[C@@](C)(O2)[C@@H](O)[C@H](N(C)C)[C@H]1O` it was -1.78% [at 11.4 µM] (inactive); in that of `O=C1OC(=O)[C@@H]2[C@@H]1[C@@H]1CC[C@H]2O1`, 7.25% (inactive); in that of `C[C@]12CC[C@H]3c4ccc(O)cc4CC[C@@H]3[C@H]1CC[C@@H]2OC(=O)CCc1ccccc1`, -2.52% [at 11.4 µM] (inactive). Same read-out and setting: the value for `COC(=O)[C@@H](N)CCCN=C(N)N[N+](=O)[O-]` was -12.7% (inactive); that for `Cn1cnc(CCN)c1` was -1.69% (inactive); that for `CC1=C2C(=O)[C@@H]3[C@@H](CC=C4C[C@@H](O)CC[C@@]43C)[C@H]2CC[C@@]12O[C@H]1C[C@H](C)CN[C@H]1[C@@H]2C` was 7.7% [at 11.4 µM] (inactive). As to `COc1cc2c(cc1OC)[C@@]13CCN4C=C5CCO[C@H]6CC(=O)N2[C@@H]1[C@@H]6[C@H]5C[C@H]43`, the activity, negative = inhibition is 13.3% [at 11.4 µM] (inactive).

In the case of `C[C@@H]1[C@@H]2Cc3ccc(O)cc3[C@@]1(C)CCN2CC1CC1`, the “activity, negative = inhibition” value is 18.4% (inactive).

Turning to `CCCN1CC[C@@H]2c3cc(O)ccc3CC[C@H]21`, the “activity, negative = inhibition” value was -8.01% (inactive). As for `O=C(O)/C=C(\CC(=O)O)C(=O)O`, the activity, negative = inhibition was -2.52% [at 11.4 µM] (inactive). On to `CN(C(=O)Cc1ccc(Cl)c(Cl)c1)[C@H](CN1CCCC1)c1ccccc1`, for which the AC50 was 6.31 µM (active). `CCCN(C/C=C\I)[C@@H]1CCc2ccc(O)cc2C1`: the “activity, negative = inhibition” value was -19.2% (inactive).

On to `COc1ccc(C2NCc3ccc4c(c3-n3cccc32)OCO4)cc1OC` (centres undefined), for which the half-maximal activity concentration (AC50) is 5.01 µM (active). On to `CCCCn1c(O)c(C(CC)=Nc2ccc(OC)cc2OC)c(=O)[nH]c1=O`, for which the AC50 was 7.94 µM (active). Turning to `CCN1C[C@]2(C)CC[C@H](O)[C@@]34[C@@H]5CC6[C@@H](OC)C[C@@](O)([C@@H]5[C@@H]6O)[C@H](C[C@@H]23)[C@H]14`, the “activity, negative = inhibition” value is -7.01% [at 25.6 µM] (inactive).
